Hit rate of the full screen: of about 340,000 compounds, about 330 (0.097%) were called active. The full list was thinned out, with actives kept by preference. A number with no mark means an inactive call.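 The calls were made as follows: active = mean replicate inhibition of at least 30% and at least 1% of replicates passing that level; inconclusive = only one of the two criteria is met; inactive = neither criterion is met.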
What follows are compounds tested on Voltage-dependent L-type calcium channel subunit alpha-1D (CaV1.3) ICDI/IQ interaction (assay: Disruptors of the CACNA1D IQ motif to Ca2+-dependent inactivation inhibitor domain association, primary screening, Förster resonance energy transfer in intact living cells, one concentration (AID 743397;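 also: 0% = median of the neutral control wells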)). Conditions: HEK cells, CFP/YFP FRET ICDI-IQ, plate reader, 10 min; at 12.3 µM; stronger effect = higher value; percent FRET-ratio fall versus neutral wells.
For `C[C@@H](CN1C2=NC[C@@H](Cc3ccccc3)N2C[C@H]1Cc1ccc(O)cc1)NC(=O)CCC1CCCCC1`, the inhibition was -5.25%. `CCc1ccc(C2=CC(=O)CC(C)(C)C2=O)cc1` showed an inhibition of -7.01%. Compound `CSc1ccc(Oc2cccc3c2S(=O)(=O)N([C@H](C)c2ccccc2)C[C@@H](COCc2ccccc2)O3)cc1C` has an inhibition of -9.54%. For `COCc1[nH]nc2c1C(c1ccccc1)N(c1ccccc1)C2=O` (centres undefined), the inhibition was -4.04%. With `Cc1ccc(O)c(NC(=S)NC(=O)COc2ccc(Br)cc2)c1` the inhibition was 40.4% (active). In the case of `COC(=O)Nc1nc2ccc(C(=O)C3CC3)cc2[nH]1`, the inhibition is reported as -11.2%. For `CCOC(=O)N1CCN(C(=O)C[C@H]2C[C@@]3(C(=O)OC)C(=C[C@H](C4CCCC4)O[C@@H]3C)N(Cc3ccccc3)C2=O)CC1`, the inhibition was -8.9%. In the case of `O=S(=O)(c1cccs1)N1CCCc2nc(-c3ccc(Br)cc3)ccc21`, the inhibition is reported as -8.65%. For `COC(=O)C1=C(C)N(Cc2ccc(C(F)(F)F)cc2)C(=NCc2ccc(C(F)(F)F)cc2)NC1c1cccc(Cl)c1` (centres undefined), the inhibition was -9.62%. For `COc1ccc(CCn2c(=N)c(C(=O)NCC3CCCO3)cc3c(=O)n4cccc(C)c4nc32)cc1OC` (centres undefined), the inhibition was -7.32%. Compound `COc1cccc(CC(=O)N2CCN(C(=O)C(=O)c3cccc(C(F)(F)F)c3)CC2)c1` has an inhibition of -9.3%. With `C=CC1=CCN(S(=O)(=O)C(C)(C)C)[C@@H]1CCO` the inhibition was -4.63%. In the case of `c1ccc(-c2ccc(OCCN3CCOCC3)cc2)cc1`, the inhibition is reported as -9.07%. Work on `COC(=O)C1=C(C)N(Cc2cccc(C(F)(F)F)c2)C(=NCc2cccc(C(F)(F)F)c2)NC1c1ccccc1C(F)(F)F` (centres undefined) yielded an inhibition of -2%. Work on `N#Cc1cccc(C(=O)NCC2CCN(C(=O)C(=O)c3cc4ccccc4o3)CC2)c1` yielded an inhibition of -8.07%. `Nc1ncnc2c1ncn2[C@@H]1O[C@H](C(=O)N[C@@H](CCc2ccccc2)C(=O)N2CCCN(Cc3cccs3)CC2)[C@@H](O)[C@H]1O` was tested, and the inhibition was -9.97%. With `CC1CCCN(c2cccc3c2S(=O)(=O)N(Cc2ccc(F)cc2)[C@@H](C)[C@H](c2ccccc2)O3)C1` (some centres undefined) the inhibition was -4.9%. `COc1ccc(CNS(=O)(=O)c2cc(Br)ccc2Br)cc1` was tested, and the inhibition was -5.62%. Compound `C[C@@H]1ON(C)[C@H]2C[C@H]3c4cc(N5CCOCC5)ccc4CCN3C[C@@H]12` has an inhibition of -4.48%. Work on `Cc1cccc(/C(N)=N/OC(=O)c2ccccc2Cl)c1` yielded an inhibition of 1.19%. In the case of `COC(=O)[C@]12C[C@H](CC(=O)NCCCCc3ccccc3)C(=O)N(Cc3ccc4c(c3)OCO4)C1=C[C@H](C(C)(C)C)O[C@@H]2C`, the inhibition is reported as -10.1%. In the case of `CN1C(=O)C2CC(O)C(SC3CC4C(=O)N(C)C(=O)C4CC3O)CC2C1=O` (centres undefined), the inhibition is reported as -4.52%. `Cc1cc(N2CCN(C(=O)OC(C)(C)C)C[C@H]2C)ccc1N1CCN(Cc2ccccc2)[C@H](C)C1` was tested, and the inhibition was -7.25%. `CCCCCCCCN1C(=O)[C@@H](CC(=O)NCCCC)C[C@@]2(C(=O)OC)C1=C[C@H](C(C)(C)C)O[C@@H]2C` showed an inhibition of -9.75%. For `CCOC(=O)c1ccc(-c2ccc3ncnc(N(C)Cc4sccc4C)c3c2)o1`, the inhibition was -9.32%. `C[C@H](O)[C@@H]1C(=O)N2CCc3c([nH]c4c(-c5ccc6c(c5)OCO6)cccc34)[C@@H]2C[C@@H]1N(C)C(=O)c1ccco1` was tested, and the inhibition was -4.05%. With `CCCCC[C@H](C)N1C[C@@H](COCc2ccccc2)Oc2cc(N3CC[C@@H](N(C)C)C3)ccc2S1(=O)=O` the inhibition was -7.78%. With `CCCCOCC1CN(CCCC)S(=O)(=O)c2c(Oc3ccc(F)cc3)cccc2O1` (centres undefined) the inhibition was -7.83%. With `CCN1CCN(CC(=O)Nc2sc3c(c2C#N)CCC3)CC1` the inhibition was -6.79%. Compound `COC(=O)[C@@]12C[C@@H](CC(=O)NCCCCc3ccccc3)C(=O)N(CCc3ccc(OC)c(OC)c3)C1=CCC(C)(C)C2` has an inhibition of -8.1%. In the case of `CC(C)(C)C(c1nc2ccccc2[nH]1)n1c(Cc2csc3ccccc23)nc2ccccc21` (centres undefined), the inhibition is reported as -10%. `Cc1cc(Br)cn2c(Cc3ccccc3C(F)(F)F)c(-c3ccc(C#N)cc3)nc12` showed an inhibition of -10%. For `O=C(NCc1ccccc1)[C@@H]1CCCN1C(=O)[C@H]1CCCN1C(=O)c1cccc(Cl)c1`, the inhibition was -3.24%. For `O=C(NCc1ccccc1)[C@@H]1CCCN1C(=O)[C@@H](NS(=O)(=O)c1ccc(F)cc1F)C1CCCCC1`, the inhibition was -2.67%. In the case of `COc1ccccc1-c1ccc([C@@H]2C[C@H]3[C@H](CON3C)CN2S(=O)(=O)c2cc(Cl)cc(Cl)c2)cc1`, the inhibition is reported as -4.02%. With `Cc1ccc(NS(=O)(=O)c2cc3c(cc2Br)NC(=O)CO3)cc1C` the inhibition was -4.61%. `CC(=O)Nc1cccc(-c2cc(NC=O)c3ncc(-c4ccc(F)c(Cl)c4)n3c2)c1` showed an inhibition of -10.8%. With `CCCCc1c(-c2ccc(Br)cc2)ncn1CCc1ccccc1OC` the inhibition was -9.97%. In the case of `O=S1(=O)c2ccc(Br)cc2-n2nncc2CN1Cc1cccc(Cl)c1`, the inhibition is reported as -9.71%. `C[C@@H]1CN([C@H](C)CO)C(=O)CCCn2cc(nn2)CO[C@H]1CN(C)C(=O)Nc1ccc(N2CCCCC2)cc1` was tested, and the inhibition was -8.15%. `CC(C)C[C@H](NC(=O)CC1CCCC1)C(=O)N1CCC[C@H]1C(=O)NCc1ccccc1` was tested, and the inhibition was -8.63%. `COC(=O)[C@]12C[C@H](CC(=O)NCCc3ccccc3OC)C(=O)N(Cc3ccccc3)C1=C[C@H](C(C)C)O[C@@H]2C1CC1` gave an inhibition of -8.67%. For `CCCCN(CCCC)CC(O)Cn1c2ccccc2c(=O)c2ccccc21` (centres undefined), the inhibition was 107% (active). With `COc1cccc(CNC(=O)[C@H]2CCCN2C(=O)[C@H]2CCCN2C(=O)c2cc(F)cc(F)c2)c1` the inhibition was -7.03%. In the case of `Cc1ccc(C)c(N2C(=O)CS/C2=N\NC(=O)c2ccccc2Cl)c1`, the inhibition is reported as -8.17%. In the case of `COC(=O)[C@]12C[C@H](CC(=O)NCc3ccc(OC)c(OC)c3)C(=O)N(Cc3ccccc3)C1=C[C@H](C(C)C)O[C@@H]2C1CC1`, the inhibition is reported as -11.2%. In the case of `CCCCC(=O)Nc1ccc(C(=O)Nc2cc(C(F)(F)F)ccc2Cl)cc1`, the inhibition is reported as -17.6%. In the case of `CC(=O)NC(=S)NNC(=O)c1ccc(Br)cc1`, the inhibition is reported as 74.6% (active). `COc1ccc(C2CC(c3cccs3)=NN2C(=O)CSc2nnc(N)s2)cc1OC` (centres undefined) was tested, and the inhibition was -6.31%.

Source: PubChem BioAssay AID743397 (Broad Institute, 2014)
